From publication PMC7862700, “An all-to-all approach to the identification of sequence-specific readers for epigenetic DNA modifications on cytosine”

Key:
Assay in all cases: DAPPL (digital affinity profiling via proximity ligation, sequencing); 10 mM Tris-HCl pH 7.5, 50 mM NaCl, 1 mM DTT, 4% glycerol, room temperature, 30 min; GST-TFs on glutathione beads, 16-mer random dsDNA library, 0.1% formaldehyde crosslink after washing; high values mean tight binding
FLI1 = molecular target: T1, FLI1 (Homo sapiens, UniProt Q01543 1-452); conditions: protein: recombinant; tags: N-terminal GST; dsDNA, one strand shown
T1 sequence: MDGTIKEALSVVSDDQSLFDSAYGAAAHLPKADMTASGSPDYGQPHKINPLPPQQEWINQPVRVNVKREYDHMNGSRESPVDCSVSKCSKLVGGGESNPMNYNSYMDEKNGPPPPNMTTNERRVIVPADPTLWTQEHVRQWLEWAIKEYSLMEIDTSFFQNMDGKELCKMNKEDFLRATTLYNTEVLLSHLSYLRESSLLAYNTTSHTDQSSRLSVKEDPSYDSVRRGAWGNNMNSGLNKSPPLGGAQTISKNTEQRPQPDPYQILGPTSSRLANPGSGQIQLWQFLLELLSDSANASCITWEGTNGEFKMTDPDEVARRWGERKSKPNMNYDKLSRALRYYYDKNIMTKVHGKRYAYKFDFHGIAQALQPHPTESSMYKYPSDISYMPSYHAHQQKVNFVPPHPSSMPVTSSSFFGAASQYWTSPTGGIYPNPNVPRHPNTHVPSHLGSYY
How it was run: (§1)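 Sequencing on an Illumina NextSeq500 followed washing, crosslinking with 0.1% formaldehyde, proximity ligation (BsaI/T4 ligase, 1 h, 37 °C) and PCR amplification of pools that had been incubated for 30 min at room temperature with 200 nmole of a random double-stranded 16-mer DNA library in Tris/NaCl/DTT/glycerol buffer. Each pool held DNA-barcoded human transcription factors, expressed in yeast as GST fusions and captured on glutathione beads, plus a tag-only sample. Binding signal is a hexamer's read frequency for a factor divided by its frequency in the tag-only sample.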

ELK1 = molecular target: T2, ELK1 (Homo sapiens, UniProt P19419 1-428); conditions: protein: recombinant; tags: N-terminal GST; dsDNA, one strand shown
T2 sequence: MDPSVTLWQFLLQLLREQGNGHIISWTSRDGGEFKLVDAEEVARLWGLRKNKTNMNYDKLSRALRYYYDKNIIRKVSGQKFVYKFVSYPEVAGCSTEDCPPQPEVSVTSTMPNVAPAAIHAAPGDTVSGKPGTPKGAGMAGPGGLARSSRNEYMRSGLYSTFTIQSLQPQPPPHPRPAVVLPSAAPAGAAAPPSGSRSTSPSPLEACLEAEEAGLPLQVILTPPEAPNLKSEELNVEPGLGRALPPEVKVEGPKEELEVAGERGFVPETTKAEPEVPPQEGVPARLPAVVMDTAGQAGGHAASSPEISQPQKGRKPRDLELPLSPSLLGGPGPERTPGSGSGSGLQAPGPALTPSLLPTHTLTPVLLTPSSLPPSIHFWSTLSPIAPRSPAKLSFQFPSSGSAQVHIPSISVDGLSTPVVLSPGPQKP
How it was run: as §1

GABPA = molecular target: T3, GABPA (Homo sapiens, UniProt Q06546 1-454); conditions: protein: recombinant; tags: N-terminal GST; dsDNA, one strand shown
T3 sequence: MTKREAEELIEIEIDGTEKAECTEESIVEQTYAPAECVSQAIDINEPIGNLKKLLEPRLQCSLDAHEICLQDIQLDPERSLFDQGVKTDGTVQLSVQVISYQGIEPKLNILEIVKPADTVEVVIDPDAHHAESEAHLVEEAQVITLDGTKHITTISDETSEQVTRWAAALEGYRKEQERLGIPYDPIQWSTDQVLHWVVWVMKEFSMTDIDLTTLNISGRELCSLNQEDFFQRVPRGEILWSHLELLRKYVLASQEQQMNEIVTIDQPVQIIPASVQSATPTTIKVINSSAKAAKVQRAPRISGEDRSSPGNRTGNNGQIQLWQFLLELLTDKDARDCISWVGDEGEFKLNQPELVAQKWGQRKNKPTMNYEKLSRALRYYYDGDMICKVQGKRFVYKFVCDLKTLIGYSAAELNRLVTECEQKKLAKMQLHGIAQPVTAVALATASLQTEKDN
How it was run: as §1

ERG = molecular target: T4, ERG (Homo sapiens, UniProt P11308 1-479); conditions: protein: recombinant; tags: N-terminal GST; dsDNA, one strand shown
T4 sequence: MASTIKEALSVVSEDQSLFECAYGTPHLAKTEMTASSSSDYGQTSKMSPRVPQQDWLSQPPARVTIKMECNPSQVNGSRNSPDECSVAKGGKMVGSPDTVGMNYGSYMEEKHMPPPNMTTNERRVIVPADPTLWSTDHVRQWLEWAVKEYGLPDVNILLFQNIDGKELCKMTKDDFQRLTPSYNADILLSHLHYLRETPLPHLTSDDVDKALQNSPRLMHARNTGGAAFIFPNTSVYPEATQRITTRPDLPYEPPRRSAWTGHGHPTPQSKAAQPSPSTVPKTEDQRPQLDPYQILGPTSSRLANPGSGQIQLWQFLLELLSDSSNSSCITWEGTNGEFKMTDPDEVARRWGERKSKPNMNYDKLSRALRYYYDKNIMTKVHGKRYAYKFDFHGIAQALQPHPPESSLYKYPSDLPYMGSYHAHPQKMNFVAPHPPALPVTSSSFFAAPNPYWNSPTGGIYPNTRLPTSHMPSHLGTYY
How it was run: as §1

ELF1 = ELF1 (Homo sapiens, UniProt P32519 1-619); conditions: protein: recombinant; tags: N-terminal GST; dsDNA, one strand shown
Sequence of ELF1 (P32519 whole entry): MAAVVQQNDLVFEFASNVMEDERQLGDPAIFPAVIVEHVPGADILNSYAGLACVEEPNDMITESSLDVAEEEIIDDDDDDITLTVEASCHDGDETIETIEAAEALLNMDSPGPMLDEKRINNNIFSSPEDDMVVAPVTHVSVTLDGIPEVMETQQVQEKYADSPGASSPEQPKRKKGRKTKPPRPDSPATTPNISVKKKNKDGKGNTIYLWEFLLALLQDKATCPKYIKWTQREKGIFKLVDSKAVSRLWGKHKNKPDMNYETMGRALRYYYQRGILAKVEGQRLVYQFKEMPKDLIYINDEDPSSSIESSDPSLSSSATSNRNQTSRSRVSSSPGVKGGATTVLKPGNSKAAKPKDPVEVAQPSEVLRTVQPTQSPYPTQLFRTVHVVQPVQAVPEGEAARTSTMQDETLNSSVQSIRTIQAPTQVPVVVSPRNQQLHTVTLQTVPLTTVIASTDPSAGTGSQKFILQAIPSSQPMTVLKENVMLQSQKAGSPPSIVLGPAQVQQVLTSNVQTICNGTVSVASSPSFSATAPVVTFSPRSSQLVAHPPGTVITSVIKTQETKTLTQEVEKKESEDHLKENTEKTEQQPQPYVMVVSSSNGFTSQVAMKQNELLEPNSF
How it was run: as §1

EHF = molecular target: T5, EHF (Homo sapiens, UniProt Q9NZC4 1-300); conditions: protein: recombinant; tags: N-terminal GST; dsDNA, one strand shown
T5 sequence: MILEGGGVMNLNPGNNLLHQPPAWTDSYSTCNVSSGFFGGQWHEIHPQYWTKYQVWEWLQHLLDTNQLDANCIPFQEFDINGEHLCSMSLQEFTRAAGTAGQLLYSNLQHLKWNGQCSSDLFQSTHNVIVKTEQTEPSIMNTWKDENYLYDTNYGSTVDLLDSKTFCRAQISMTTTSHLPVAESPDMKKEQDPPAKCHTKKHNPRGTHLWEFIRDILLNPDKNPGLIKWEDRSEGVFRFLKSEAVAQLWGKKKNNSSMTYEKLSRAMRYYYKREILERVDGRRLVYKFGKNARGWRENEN
How it was run: as §1

SPI1 = SPI1 (Homo sapiens, UniProt P17947 1-270); conditions: protein: recombinant; tags: N-terminal GST; dsDNA, one strand shown
How it was run: as §1

SPIB = SPIB (Homo sapiens, UniProt Q01892 1-262); conditions: protein: recombinant; tags: N-terminal GST; dsDNA, one strand shown
Sequence of SPIB (Q01892 whole entry): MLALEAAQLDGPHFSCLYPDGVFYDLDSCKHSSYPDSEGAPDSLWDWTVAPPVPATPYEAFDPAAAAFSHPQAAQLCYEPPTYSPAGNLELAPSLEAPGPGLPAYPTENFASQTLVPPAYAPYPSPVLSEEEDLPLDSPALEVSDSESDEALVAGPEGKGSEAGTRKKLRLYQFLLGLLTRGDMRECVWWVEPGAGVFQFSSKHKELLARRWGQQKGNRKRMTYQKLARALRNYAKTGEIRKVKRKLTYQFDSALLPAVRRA
How it was run: as §1

ELK3 = molecular target: T6, ELK3 (Homo sapiens, UniProt P41970 1-407); conditions: protein: recombinant; tags: N-terminal GST; dsDNA, one strand shown
T6 sequence: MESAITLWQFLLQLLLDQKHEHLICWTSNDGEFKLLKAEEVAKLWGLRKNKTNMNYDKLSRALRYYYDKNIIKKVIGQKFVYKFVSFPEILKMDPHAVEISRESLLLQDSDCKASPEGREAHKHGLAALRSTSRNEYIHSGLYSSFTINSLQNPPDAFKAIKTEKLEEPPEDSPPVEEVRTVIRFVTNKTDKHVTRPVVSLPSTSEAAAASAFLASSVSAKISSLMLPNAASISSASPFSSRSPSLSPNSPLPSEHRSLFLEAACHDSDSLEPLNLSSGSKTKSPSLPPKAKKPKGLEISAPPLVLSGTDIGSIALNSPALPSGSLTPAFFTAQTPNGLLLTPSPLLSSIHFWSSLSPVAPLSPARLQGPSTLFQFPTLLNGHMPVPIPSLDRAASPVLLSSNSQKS
How it was run: as §1

FEV = molecular target: T7, FEV (Homo sapiens, UniProt Q99581 1-238); conditions: protein: recombinant; tags: N-terminal GST; dsDNA, one strand shown
T7 sequence: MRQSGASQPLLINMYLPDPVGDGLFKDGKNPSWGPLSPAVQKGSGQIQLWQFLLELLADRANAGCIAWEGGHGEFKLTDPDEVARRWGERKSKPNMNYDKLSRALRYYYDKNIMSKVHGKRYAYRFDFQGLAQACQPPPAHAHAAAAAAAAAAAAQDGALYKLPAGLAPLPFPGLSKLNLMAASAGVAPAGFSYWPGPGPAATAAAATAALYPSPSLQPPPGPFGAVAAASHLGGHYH
How it was run: as §1

ETV5 = ETV5 (Homo sapiens, UniProt P41161 1-510); conditions: protein: recombinant; tags: N-terminal GST; dsDNA, one strand shown
Sequence of ETV5 (P41161 whole entry): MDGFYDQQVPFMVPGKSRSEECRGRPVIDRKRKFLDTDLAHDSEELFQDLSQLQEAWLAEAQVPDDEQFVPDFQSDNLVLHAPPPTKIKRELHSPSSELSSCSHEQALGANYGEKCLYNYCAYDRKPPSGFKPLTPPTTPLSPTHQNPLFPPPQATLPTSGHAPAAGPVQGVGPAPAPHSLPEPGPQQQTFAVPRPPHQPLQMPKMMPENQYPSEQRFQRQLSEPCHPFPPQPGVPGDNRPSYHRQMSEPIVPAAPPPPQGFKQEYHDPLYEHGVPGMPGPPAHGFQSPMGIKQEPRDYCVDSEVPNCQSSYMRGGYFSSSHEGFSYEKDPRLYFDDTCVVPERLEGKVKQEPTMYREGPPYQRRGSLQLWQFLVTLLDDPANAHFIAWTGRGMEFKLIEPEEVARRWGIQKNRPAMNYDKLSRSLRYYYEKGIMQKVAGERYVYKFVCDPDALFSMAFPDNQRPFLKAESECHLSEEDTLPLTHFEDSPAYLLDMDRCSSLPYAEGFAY
How it was run: as §1

HSF1 = HSF1 (Homo sapiens, UniProt Q00613 1-529); conditions: protein: recombinant; tags: N-terminal GST; chain copies: 3; dsDNA, one strand shown
Sequence of HSF1 (Q00613 whole entry): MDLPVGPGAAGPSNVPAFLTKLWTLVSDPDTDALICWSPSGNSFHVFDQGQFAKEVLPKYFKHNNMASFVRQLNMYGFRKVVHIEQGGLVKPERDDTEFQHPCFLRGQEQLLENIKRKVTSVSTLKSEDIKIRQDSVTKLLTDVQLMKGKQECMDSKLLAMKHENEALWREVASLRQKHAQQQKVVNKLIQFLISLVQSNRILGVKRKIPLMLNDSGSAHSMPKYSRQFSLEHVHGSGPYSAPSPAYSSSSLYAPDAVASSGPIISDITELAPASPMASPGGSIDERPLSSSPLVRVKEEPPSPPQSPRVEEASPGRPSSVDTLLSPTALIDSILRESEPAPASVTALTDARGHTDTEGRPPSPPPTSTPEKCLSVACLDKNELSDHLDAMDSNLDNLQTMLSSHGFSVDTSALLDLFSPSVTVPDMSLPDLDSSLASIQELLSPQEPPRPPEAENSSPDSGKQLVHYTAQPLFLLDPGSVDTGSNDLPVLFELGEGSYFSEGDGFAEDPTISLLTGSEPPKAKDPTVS
How it was run: as §1

SPIC = molecular target: T8, SPIC (Homo sapiens, UniProt Q8N5J4 1-248); conditions: protein: recombinant; tags: N-terminal GST; dsDNA, one strand shown
T8 sequence: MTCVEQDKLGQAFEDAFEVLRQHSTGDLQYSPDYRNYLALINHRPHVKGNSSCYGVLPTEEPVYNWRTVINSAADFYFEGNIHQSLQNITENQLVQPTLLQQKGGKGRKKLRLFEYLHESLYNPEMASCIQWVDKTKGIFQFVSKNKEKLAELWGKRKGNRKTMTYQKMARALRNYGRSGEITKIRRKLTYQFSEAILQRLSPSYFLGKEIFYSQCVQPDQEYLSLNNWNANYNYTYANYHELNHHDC
How it was run: as §1

ELF4 = ELF4 (Homo sapiens, UniProt Q99607 1-663); conditions: protein: recombinant; tags: N-terminal GST; dsDNA, one strand shown
Sequence of ELF4 (Q99607 whole entry): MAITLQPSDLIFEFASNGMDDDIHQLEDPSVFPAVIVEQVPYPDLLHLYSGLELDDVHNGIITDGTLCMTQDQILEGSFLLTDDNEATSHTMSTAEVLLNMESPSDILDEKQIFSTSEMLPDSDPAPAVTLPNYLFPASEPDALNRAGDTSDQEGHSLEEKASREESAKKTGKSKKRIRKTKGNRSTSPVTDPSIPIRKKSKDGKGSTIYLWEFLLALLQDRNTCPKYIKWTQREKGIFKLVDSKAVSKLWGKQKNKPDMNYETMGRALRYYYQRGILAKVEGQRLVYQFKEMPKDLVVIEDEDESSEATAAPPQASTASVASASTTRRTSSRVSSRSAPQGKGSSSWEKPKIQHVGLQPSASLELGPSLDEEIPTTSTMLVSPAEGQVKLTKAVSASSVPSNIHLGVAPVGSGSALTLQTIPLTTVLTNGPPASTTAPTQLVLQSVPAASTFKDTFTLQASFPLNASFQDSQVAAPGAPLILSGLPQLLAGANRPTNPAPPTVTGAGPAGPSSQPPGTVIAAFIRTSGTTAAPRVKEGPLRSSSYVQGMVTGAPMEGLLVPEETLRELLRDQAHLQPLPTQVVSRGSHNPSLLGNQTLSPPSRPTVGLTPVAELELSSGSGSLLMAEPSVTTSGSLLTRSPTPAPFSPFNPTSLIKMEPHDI
How it was run: as §1

ELK4 = molecular target: T9, ELK4 (Homo sapiens, UniProt P28324-2 1-405); conditions: protein: recombinant; tags: N-terminal GST; dsDNA, one strand shown
T9 sequence: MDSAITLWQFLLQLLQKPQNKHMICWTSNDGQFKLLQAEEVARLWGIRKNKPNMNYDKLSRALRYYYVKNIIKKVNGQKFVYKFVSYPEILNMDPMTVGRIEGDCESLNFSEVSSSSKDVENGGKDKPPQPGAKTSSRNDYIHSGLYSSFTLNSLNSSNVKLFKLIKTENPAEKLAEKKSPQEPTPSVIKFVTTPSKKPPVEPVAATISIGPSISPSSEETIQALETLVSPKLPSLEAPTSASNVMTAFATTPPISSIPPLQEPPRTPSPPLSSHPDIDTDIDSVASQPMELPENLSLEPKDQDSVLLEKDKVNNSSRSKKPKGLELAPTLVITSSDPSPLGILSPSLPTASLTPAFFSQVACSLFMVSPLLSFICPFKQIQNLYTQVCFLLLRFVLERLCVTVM
How it was run: as §1

ETV2 = molecular target: T10, ETV2 (Homo sapiens, UniProt O00321 1-342); conditions: protein: recombinant; tags: N-terminal GST; dsDNA, one strand shown
T10 sequence: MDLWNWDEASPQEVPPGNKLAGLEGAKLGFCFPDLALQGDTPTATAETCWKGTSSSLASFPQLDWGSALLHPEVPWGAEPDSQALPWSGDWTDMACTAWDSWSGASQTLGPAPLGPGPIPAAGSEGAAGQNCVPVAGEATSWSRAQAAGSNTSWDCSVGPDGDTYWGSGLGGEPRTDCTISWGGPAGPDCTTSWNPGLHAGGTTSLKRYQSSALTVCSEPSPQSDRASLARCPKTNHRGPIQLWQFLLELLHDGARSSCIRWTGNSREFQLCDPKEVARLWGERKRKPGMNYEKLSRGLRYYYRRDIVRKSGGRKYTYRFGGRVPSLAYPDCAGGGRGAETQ
How it was run: as §1

ELF3 = molecular target: T11, ELF3 (Homo sapiens, UniProt P78545 1-371); conditions: protein: recombinant; tags: N-terminal GST; dsDNA, one strand shown
T11 sequence: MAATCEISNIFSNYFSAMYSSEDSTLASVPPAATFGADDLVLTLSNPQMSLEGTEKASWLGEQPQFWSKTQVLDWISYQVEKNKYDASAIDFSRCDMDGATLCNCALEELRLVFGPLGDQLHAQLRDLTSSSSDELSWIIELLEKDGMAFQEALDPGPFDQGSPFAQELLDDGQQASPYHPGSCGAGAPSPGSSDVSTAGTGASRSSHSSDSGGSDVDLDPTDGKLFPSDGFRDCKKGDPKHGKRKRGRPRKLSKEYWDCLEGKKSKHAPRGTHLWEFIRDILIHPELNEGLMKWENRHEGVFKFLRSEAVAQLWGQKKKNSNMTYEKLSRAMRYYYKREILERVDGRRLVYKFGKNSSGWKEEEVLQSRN
How it was run: as §1

CRX = CRX (Homo sapiens, UniProt O43186 1-299); conditions: protein: recombinant; tags: N-terminal GST; dsDNA, one strand shown
Sequence of CRX (O43186 whole entry): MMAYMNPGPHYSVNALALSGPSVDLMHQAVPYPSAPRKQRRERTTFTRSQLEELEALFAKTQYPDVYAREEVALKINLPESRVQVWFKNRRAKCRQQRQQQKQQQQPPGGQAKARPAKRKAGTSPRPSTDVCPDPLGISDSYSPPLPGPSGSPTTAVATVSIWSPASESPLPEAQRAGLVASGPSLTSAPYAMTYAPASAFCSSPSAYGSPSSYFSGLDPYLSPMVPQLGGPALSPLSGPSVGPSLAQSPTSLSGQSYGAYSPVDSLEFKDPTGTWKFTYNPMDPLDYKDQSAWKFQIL
How it was run: as §1

ETV1 = ETV1 (Homo sapiens, UniProt P50549 1-477); conditions: protein: recombinant; tags: N-terminal GST; dsDNA, one strand shown
Sequence of ETV1 (P50549 whole entry): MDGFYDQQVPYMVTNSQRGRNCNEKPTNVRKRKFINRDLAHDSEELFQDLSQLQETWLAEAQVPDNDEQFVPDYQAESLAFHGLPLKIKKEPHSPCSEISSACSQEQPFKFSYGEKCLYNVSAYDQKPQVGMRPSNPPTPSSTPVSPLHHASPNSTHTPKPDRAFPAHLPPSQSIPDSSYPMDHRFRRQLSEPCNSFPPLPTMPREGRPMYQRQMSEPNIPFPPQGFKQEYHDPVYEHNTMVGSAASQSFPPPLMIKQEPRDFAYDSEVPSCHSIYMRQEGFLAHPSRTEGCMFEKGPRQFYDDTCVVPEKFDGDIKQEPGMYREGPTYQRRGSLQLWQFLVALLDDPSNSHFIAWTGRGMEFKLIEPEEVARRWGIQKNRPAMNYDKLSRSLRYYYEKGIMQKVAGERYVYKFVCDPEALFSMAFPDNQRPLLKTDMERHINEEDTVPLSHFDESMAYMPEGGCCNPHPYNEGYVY
How it was run: as §1

With ATAAAA the binding signal (FLI1) was 1.09 fold enrichment (6-mer frequency, TF over GST control), the binding signal (ELK1) was 1.15 fold enrichment (6-mer frequency, TF over GST control) and the binding signal (GABPA) was 1.1 fold enrichment (6-mer frequency, TF over GST control). For the same sequence, the binding signal (ERG) was 1.09 fold enrichment (6-mer frequency, TF over GST control), the binding signal (ELF1) was 1.12 fold enrichment (6-mer frequency, TF over GST control) and the binding signal (EHF) was 1.1 fold enrichment (6-mer frequency, TF over GST control). For the same sequence, the binding signal (SPI1) was 1.17 fold enrichment (6-mer frequency, TF over GST control), the binding signal (SPIB) was 1.21 fold enrichment (6-mer frequency, TF over GST control) and the binding signal (ELK3) was 1.12 fold enrichment (6-mer frequency, TF over GST control). The binding signal (FEV) was 1.15 fold enrichment (6-mer frequency, TF over GST control), the binding signal (ETV5) was 1.12 fold enrichment (6-mer frequency, TF over GST control) and the binding signal (HSF1) was 1.31 fold enrichment (6-mer frequency, TF over GST control). The binding signal (SPIC) was 1.02 fold enrichment (6-mer frequency, TF over GST control), the binding signal (ELF4) was 1.2 fold enrichment (6-mer frequency, TF over GST control) and the binding signal (ELK4) was 1.17 fold enrichment (6-mer frequency, TF over GST control). For the same sequence, the binding signal (ETV2) was 1.2 fold enrichment (6-mer frequency, TF over GST control), the binding signal (ELF3) was 1.2 fold enrichment (6-mer frequency, TF over GST control) and the binding signal (CRX) was 1.43 fold enrichment (6-mer frequency, TF over GST control). The binding signal (ETV1) was 1.16 fold enrichment (6-mer frequency, TF over GST control).
